Test results as given in PubChem BioAssay AID1671202 (University of Kansas High Throughput Screening Laboratory, 2021).
The whole screen tested about 190,000 compounds, of which about 6,900 (3.6%) were called active. This excerpt belongs to a sample that is enriched for actives. Values without a mark were called inactive. No stated cut-off is given here; in the data, active means inhibition above about 50%; inactive means the rest.

Target: Huntingtin (Homo sapiens) (UniProt P42858)
Assay: mutant huntingtin-calmodulin interaction inhibitors – biochemical, AlphaScreen, primary screen (AID 1671202);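 further: 0% = both proteins with DMSO and 100% = one protein alone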
Conditions: AlphaScreen His-mHTT/GST-CaM binding, luminescence; at 15 µM, active compounds read high

Huntingtin (Homo sapiens), sequence (P42858 whole entry, looked up, stated change not applied): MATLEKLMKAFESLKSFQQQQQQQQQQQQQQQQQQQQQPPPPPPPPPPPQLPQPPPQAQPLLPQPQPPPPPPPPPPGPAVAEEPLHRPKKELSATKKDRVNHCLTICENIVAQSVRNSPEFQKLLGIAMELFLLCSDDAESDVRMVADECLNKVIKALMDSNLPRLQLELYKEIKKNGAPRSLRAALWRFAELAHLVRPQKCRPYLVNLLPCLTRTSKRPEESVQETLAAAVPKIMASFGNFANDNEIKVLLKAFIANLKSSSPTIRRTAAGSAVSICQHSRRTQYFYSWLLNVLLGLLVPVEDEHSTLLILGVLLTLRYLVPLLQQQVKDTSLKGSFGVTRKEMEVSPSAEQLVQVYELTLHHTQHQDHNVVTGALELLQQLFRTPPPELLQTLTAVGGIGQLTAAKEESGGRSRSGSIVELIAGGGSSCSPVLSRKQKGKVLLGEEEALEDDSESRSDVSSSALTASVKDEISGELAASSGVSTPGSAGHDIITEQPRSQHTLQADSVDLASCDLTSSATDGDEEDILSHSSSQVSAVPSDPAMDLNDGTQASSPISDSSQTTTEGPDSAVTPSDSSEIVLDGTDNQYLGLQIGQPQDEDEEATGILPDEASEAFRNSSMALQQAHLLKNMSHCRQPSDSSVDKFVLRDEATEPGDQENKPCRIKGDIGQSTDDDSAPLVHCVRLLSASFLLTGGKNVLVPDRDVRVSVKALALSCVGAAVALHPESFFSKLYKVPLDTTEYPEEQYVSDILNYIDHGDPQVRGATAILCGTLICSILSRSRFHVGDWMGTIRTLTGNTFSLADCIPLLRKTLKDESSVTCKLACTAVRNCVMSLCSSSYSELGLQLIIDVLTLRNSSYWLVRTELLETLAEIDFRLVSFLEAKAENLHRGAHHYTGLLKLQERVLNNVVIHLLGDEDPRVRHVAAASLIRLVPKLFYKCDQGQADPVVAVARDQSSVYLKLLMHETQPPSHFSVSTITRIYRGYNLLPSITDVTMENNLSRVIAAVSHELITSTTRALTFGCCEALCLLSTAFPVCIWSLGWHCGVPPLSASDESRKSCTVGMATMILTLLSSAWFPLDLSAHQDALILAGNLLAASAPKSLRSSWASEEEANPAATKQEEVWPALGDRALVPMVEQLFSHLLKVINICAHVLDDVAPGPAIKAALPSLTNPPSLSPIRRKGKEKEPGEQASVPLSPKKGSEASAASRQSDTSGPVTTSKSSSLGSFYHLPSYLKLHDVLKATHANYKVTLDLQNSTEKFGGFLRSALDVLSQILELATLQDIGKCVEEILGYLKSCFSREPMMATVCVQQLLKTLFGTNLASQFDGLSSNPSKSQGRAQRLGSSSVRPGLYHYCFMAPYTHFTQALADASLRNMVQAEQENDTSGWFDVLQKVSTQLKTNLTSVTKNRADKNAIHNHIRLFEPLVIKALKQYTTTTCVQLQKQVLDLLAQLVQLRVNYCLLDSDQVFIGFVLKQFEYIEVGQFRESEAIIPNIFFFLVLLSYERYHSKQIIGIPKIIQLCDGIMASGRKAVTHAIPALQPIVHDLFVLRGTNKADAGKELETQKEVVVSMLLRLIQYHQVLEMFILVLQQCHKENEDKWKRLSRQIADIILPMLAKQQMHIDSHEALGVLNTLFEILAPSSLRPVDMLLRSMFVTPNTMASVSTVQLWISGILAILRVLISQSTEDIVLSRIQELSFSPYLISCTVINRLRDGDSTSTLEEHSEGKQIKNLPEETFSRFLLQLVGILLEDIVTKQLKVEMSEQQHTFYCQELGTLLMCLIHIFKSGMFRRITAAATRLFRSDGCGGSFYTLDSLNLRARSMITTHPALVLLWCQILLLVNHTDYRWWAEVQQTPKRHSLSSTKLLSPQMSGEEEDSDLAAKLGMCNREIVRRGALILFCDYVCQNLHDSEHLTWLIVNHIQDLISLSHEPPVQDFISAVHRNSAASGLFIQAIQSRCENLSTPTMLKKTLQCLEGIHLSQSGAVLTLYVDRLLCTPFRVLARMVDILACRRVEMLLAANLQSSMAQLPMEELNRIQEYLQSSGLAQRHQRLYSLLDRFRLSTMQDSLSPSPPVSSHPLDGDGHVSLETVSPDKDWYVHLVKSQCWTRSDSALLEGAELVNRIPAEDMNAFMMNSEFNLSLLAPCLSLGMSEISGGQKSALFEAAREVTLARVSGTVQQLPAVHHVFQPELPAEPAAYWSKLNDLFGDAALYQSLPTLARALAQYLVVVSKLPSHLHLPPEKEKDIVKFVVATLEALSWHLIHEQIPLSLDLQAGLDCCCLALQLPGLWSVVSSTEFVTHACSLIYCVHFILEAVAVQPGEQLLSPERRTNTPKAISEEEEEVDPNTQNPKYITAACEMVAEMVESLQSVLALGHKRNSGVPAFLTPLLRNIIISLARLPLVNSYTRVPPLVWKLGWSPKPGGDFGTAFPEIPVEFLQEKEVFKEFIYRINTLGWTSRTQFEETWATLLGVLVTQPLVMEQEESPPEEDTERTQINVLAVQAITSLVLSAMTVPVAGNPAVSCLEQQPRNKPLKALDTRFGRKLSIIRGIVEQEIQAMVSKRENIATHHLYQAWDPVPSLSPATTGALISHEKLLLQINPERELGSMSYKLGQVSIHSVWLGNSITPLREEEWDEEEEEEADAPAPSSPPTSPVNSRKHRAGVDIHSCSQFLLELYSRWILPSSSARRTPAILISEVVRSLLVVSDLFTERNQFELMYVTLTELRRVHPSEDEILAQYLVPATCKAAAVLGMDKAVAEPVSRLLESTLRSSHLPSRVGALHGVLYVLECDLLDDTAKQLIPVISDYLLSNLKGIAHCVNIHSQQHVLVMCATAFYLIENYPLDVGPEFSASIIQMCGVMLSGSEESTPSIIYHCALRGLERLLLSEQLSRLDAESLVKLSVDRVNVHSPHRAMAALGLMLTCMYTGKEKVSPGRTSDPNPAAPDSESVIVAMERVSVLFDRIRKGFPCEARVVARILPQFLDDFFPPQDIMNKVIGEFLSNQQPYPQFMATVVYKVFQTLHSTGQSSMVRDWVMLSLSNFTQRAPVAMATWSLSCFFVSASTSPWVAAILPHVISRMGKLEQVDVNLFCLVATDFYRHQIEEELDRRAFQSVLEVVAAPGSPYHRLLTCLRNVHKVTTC

**Q.** `O=C(NCc1ccc(F)cc1)c1ccc2c(c1)NC(=O)C(N1CCCCC1)S2` (centres undefined) was tested. Which inhibition did it give?
**A.** Its inhibition is -10%.

**Q.** For `N#CC1=C(N)Oc2c(c(=O)[nH]c3ccccc23)C1c1cccs1` (centres undefined), which inhibition is on record?
**A.** The inhibition was 8%.

**Q.** How did the inhibition turn out when `O=C1OC(c2cccc(Br)c2)=N/C1=C\c1ccc(I)cc1` was run?
**A.** Its inhibition is 5%.

**Q.** `O=C(/C=C/c1ccc(Cl)cc1)Nc1cc2ccccc2oc1=O` was tested. Which inhibition did it give?
**A.** The inhibition was 0%.

**Q.** `COc1ccc(CNC(=O)CN(c2ccc(I)cc2)S(C)(=O)=O)cc1` was tested. Which inhibition did it give?
**A.** Its inhibition is -4.2%.

**Q.** How did the inhibition turn out when `O=C(O)C1CCCCC1C(=O)Nc1nnc(-c2cccs2)s1` (centres undefined) was run?
**A.** Its inhibition is -1.3%.

**Q.** With `COc1ccc(N2C(=O)CSC2c2c(F)cccc2Cl)c(OC)c1` (centres undefined) as the compound, how does the inhibition read?
**A.** The inhibition was 1%.

**Q.** Which inhibition does the source give for `COc1ccccc1NC(CNS(=O)(=O)c1ccc(Cl)cc1)c1ccccc1` (centres undefined) here?
**A.** Its inhibition is 64% (active).

**Q.** With `CC(=O)N1c2ccccc2NC2=C(C(=O)CC(C)(C)C2)C1c1ccc(N(C)C)cc1` (centres undefined) as the compound, how does the inhibition read?
**A.** The inhibition was 29.3%.

**Q.** Which inhibition does the source give for `Cc1ccc2nc(/C(C#N)=C/c3cc(Cl)cc4c3OCOC4)[nH]c2c1` here?
**A.** The inhibition was -7%.

**Q.** Which inhibition does the source give for `Cc1cccc(-c2cc(C3CCN(C(=O)Cc4ccsc4)CC3)[nH]n2)c1` here?
**A.** The inhibition was 59.9% (active).

**Q.** Which inhibition does the source give for `COc1ccccc1C(=O)N1CCC(c2nc(C(=O)N3CCOCC3)c(C)o2)CC1` here?
**A.** The inhibition was -6.99%.

**Q.** For `COc1ccc(C(=O)Nc2ccccc2F)cc1OC`, which inhibition is on record?
**A.** Its inhibition is -1.2%.

**Q.** For `O=C(NC(n1cnc2c(Cl)ncnc21)C(Cl)(Cl)Cl)c1ccccc1` (centres undefined), which inhibition is on record?
**A.** The inhibition was -3%.

**Q.** How did the inhibition turn out when `O=C(CSc1nnc(NC(=O)c2ccc(Cl)c(Cl)c2)s1)NCc1ccco1` was run?
**A.** Its inhibition is -5.3%.

**Q.** How did the inhibition turn out when `O=C(C=Cc1ccco1)NCC1COC2(CCCCC2)O1` (centres undefined) was run?
**A.** The inhibition was -5.5%.

**Q.** Which inhibition does the source give for `COc1ccc2c(c1)C(=O)C(C1(O)C(=O)Nc3ccccc31)CC2` (centres undefined) here?
**A.** Its inhibition is 2.6%.

**Q.** For `O=C(c1ccco1)N1CCN(c2ncnc3sc(-c4ccccc4)cc23)CC1`, which inhibition is on record?
**A.** Its inhibition is 54.6% (active).

**Q.** `COc1cc(Cl)ccc1C(=O)N1CCC(c2nc(CCNC(C)=O)cs2)CC1` was tested. Which inhibition did it give?
**A.** Its inhibition is 5.03%.

**Q.** `CCOc1ccc2nc(NC(=O)c3ccc(OC)cc3)sc2c1` was tested. Which inhibition did it give?
**A.** The inhibition was -5%.

**Q.** With `Cc1cc(C)cc(C(=O)N2CCC(COc3ccccc3C(=O)NC3CC3)CC2)c1` as the compound, how does the inhibition read?
**A.** Its inhibition is 9.35%.

**Q.** With `COc1cc(C=Nc2oc(C)c(C)c2C#N)ccc1O` as the compound, how does the inhibition read?
**A.** The inhibition was 6%.

**Q.** `O=C(c1ccccc1)N1CCC(CCNS(=O)(=O)c2cccc3nsnc23)CC1` was tested. Which inhibition did it give?
**A.** Its inhibition is 50.2% (active).

**Q.** For `CC(=O)N1CCc2[nH]c3ccc(C(=O)NCCc4ccccn4)cc3c2C1`, which inhibition is on record?
**A.** Its inhibition is 58.7% (active).

**Q.** `Cc1ccc(NC(=O)C2CCc3sc(C(=O)N(C)C)cc3C2)cc1Cl` (centres undefined) was tested. Which inhibition did it give?
**A.** The inhibition was 5.44%.

**Q.** `O=C(NCc1ccc(Cl)cc1)c1ccc2ncnc(N3CCOCC3)c2c1` was tested. Which inhibition did it give?
**A.** Its inhibition is -1.3%.

**Q.** `COc1ccccc1C1=NN(C(=O)CN2CCCCC2)C(c2ccc(C)cc2)C1` (centres undefined) was tested. Which inhibition did it give?
**A.** Its inhibition is 8.3%.

**Q.** How did the inhibition turn out when `COc1ccc(C2C(C#N)=C(N)N(c3ccccc3[N+](=O)[O-])C3=C2C(=O)CCC3)cc1` (centres undefined) was run?
**A.** The inhibition was 21%.

**Q.** Which inhibition does the source give for `COc1ccc(C(=O)N2CCC(c3cc(N)on3)CC2)cc1F` here?
**A.** Its inhibition is 3.7%.

**Q.** For `COCCN=C1Nc2ccccc2NC12CCCN(C(=O)Cc1cccs1)C2` (centres undefined), which inhibition is on record?
**A.** The inhibition was 63% (active).

**Q.** `COc1ccc(C(=O)N2CCC(c3nc(CNC(=O)C4CCC4)cs3)CC2)cc1` was tested. Which inhibition did it give?
**A.** Its inhibition is 5.04%.

**Q.** With `COCCCNC(=O)c1cnn2c(C(F)(F)F)cc(-c3cccs3)nc12` as the compound, how does the inhibition read?
**A.** Its inhibition is 10%.

**Q.** With `O=C(Nc1cccn2cnnc12)c1ccccn1` as the compound, how does the inhibition read?
**A.** The inhibition was 62% (active).

**Q.** `CCCNC(=O)c1cn(-c2ccc(C)cc2)nn1` was tested. Which inhibition did it give?
**A.** The inhibition was -7.1%.

**Q.** With `CCOc1ccccc1N1CCN(CC2CC3C=CC2C3)CC1` (centres undefined) as the compound, how does the inhibition read?
**A.** Its inhibition is 3.9%.

**Q.** With `O=C(NCC1CCCO1)N1CCc2nc3cc(-c4ccccc4Cl)[nH]n3c(=O)c2C1` (centres undefined) as the compound, how does the inhibition read?
**A.** Its inhibition is 5.22%.

**Q.** `CC1(C)CC(=O)C2=C(C1)NC1=C(C(=O)c3ccccc31)C2c1ccc(OCc2ccccc2)cc1` (centres undefined) was tested. Which inhibition did it give?
**A.** Its inhibition is 100% (active).

**Q.** `Cc1oc(C2CCN(S(=O)(=O)c3ccc(F)cc3)CC2)nc1C(=O)N1CCOCC1` was tested. Which inhibition did it give?
**A.** The inhibition was -2.14%.

**Q.** With `CC(C)CCNC(=O)C1(C)CCC(=O)N1Cc1ccc(OC(C)C)cc1` (centres undefined) as the compound, how does the inhibition read?
**A.** Its inhibition is 0.89%.

**Q.** With `COCCNC(=O)NCCn1ccnc1C` as the compound, how does the inhibition read?
**A.** Its inhibition is -11.5%.

**Q.** For `COc1ccc(C2=NN(C(=O)CCC(=O)O)C(c3ccc(F)cc3)C2)cc1OC` (centres undefined), which inhibition is on record?
**A.** Its inhibition is -2.9%.

**Q.** Which inhibition does the source give for `O=C(CCCn1cccc1)Nc1nc(-c2ccco2)cs1` here?
**A.** The inhibition was 28.4%.

**Q.** Which inhibition does the source give for `CNC(=O)C[C@H]1C(=O)N(c2ccc(OC)cc2)C[C@@H]1Cc1ccccc1` here?
**A.** The inhibition was -3.3%.

**Q.** `O=C1/C(=C/c2ccc([N+](=O)[O-])cc2)C=C(c2ccccc2)N1c1cccc([N+](=O)[O-])c1` was tested. Which inhibition did it give?
**A.** Its inhibition is 28%.

**Q.** For `O=C(Cc1ccccc1)Nc1ccc(F)c(Cl)c1`, which inhibition is on record?
**A.** The inhibition was -11.1%.

**Q.** With `O=S(=O)(c1cccnc1)N1CCN(c2ccc(-c3cccs3)nn2)CC1` as the compound, how does the inhibition read?
**A.** The inhibition was -2.7%.

**Q.** With `CCc1ccc(CNC(=O)c2c(C)sc3c(=O)n(C4CCCC4)cnc23)cc1` as the compound, how does the inhibition read?
**A.** The inhibition was -6.7%.

**Q.** How did the inhibition turn out when `Cc1cc(C)c(Cc2c(C)nc3c(C(=O)NC4CCCC4)cnn3c2C)c(C)c1` was run?
**A.** Its inhibition is -6%.

**Q.** `CCc1cccc(NS(=O)(=O)c2ccccc2[N+](=O)[O-])c1` was tested. Which inhibition did it give?
**A.** The inhibition was 10.6%.

**Q.** With `N#C/C(=C\c1ccc(O)cc1)c1nc(-c2ccc(Cl)cc2)cs1` as the compound, how does the inhibition read?
**A.** Its inhibition is 58.9% (active).

**Q.** `Cc1cc(C(=O)NCC(c2cn(C)c3ccccc23)N(C)C)no1` (centres undefined) was tested. Which inhibition did it give?
**A.** Its inhibition is 0.7%.

**Q.** Which inhibition does the source give for `CN1CCN(Cc2c(O)ccc3c2OC(=Cc2cc4cc(Br)ccc4o2)C3=O)CC1` here?
**A.** The inhibition was 61.5% (active).

**Q.** `CCOc1ccccc1Oc1c(C)oc2c(CN(CC)CC)c(O)ccc2c1=O` was tested. Which inhibition did it give?
**A.** Its inhibition is 3.7%.

**Q.** How did the inhibition turn out when `O=C1C2CC(Br)C(Br)CC2C(=O)N1c1ccc([N+](=O)[O-])cc1` (centres undefined) was run?
**A.** The inhibition was 0%.

**Q.** `CN(Cc1ccccc1F)c1cc2c(c3c1ccn3C)C1CCC2O1` (centres undefined) was tested. Which inhibition did it give?
**A.** Its inhibition is 75.9% (active).

**Q.** How did the inhibition turn out when `O=C(c1ccc(C(F)(F)F)cc1)N1CCN(c2nc(CN3CCCC3)cs2)CC1` was run?
**A.** The inhibition was 1.28%.

**Q.** How did the inhibition turn out when `COc1ccc(C2C=C(c3ccc(C)cc3)Nc3nnnn32)cc1` (centres undefined) was run?
**A.** Its inhibition is -16%.

**Q.** How did the inhibition turn out when `CCOc1ccc(-c2ccc(N3CCN(C(=O)Cn4cnc5ccccc54)CC3)nn2)cc1` was run?
**A.** The inhibition was 14.5%.

**Q.** For `Cc1ccc([C@H]2C[C@H](O)[C@@H](n3cc(COC(=O)c4ccccc4)nn3)CN2CC2CCCCC2)cc1`, which inhibition is on record?
**A.** The inhibition was 23.1%.
